# Target: T1, Testis-specific serine/threonine-protein kinase 2 (Homo sapiens) (UniProt Q96PF2)
# T1 sequence (whole entry): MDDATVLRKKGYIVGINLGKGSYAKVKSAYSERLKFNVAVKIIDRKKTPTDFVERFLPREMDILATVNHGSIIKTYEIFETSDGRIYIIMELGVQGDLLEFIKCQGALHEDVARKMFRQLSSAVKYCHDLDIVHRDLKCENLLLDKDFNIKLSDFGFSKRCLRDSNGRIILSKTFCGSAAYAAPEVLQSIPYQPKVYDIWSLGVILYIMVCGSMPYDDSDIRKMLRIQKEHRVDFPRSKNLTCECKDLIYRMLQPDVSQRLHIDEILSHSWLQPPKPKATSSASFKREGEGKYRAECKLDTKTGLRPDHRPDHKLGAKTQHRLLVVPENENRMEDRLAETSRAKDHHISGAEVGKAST
# Details: at 1 µM
row,Compound,residual activity
1,Oc1c2ccccc2c2c3c(cccc13)N=N2,92%
2,Cc1ccc(NC2=CC(=O)c3sc(C)nc3C2=O)cc1,93%
3,Cn1cc(/C=C2\C(=O)Nc3ccc(S(N)(=O)=O)cc32)c2ccccc21,72%
4,CCCCc1c(-c2ccc(O)cc2)[nH]c2nccnc12,94%
5,O=C1NC(=O)c2cc(Nc3ccc(F)cc3)c(Nc3ccc(F)cc3)cc21,91%
6,COc1ccc(Cl)cc1NC(=O)Nc1cc(C)nc2ccccc12,100%
7,Ic1cccc(CSc2nnc(-c3ccncc3)o2)c1,87%
8,Nc1n[nH]c2nnc(-c3c(-c4ccccc4)nn4ccccc34)cc12,104%
9,O=C1c2ccccc2-[n+]2ccc3c([nH]c4ccccc43)c21,98%
10,O=c1cc(-c2cccc3c2Sc2ccccc2S3)oc(N2CCOCC2)c1,112%
11,CCOC(=O)c1c(C)[nH]c(/C=C2\C(=O)Nc3ccccc32)c1C,90%
12,COc1ccc2c(c1)c(C1=C(c3c[nH]c4ccccc34)C(=O)NC1=O)cn2CCCN(C)C,81%
13,Cc1cc2ncc(-c3ccccc3)nc2cc1C,91%
14,CCN(CC)CCNC(=O)c1c(C)[nH]c(/C=C2\C(=O)Nc3ccc(Cl)cc32)c1C,62%
15,Nc1ncnc2c1c(-c1ccc(Oc3ccccc3)cc1)cn2C1CCCC1,86%
16,CCCC(=O)Oc1ccc2[nH]c(C(=O)c3cc4ccccc4[nH]3)cc2c1,96%
17,O=C1NC(=O)/C(=C\c2ccc3nccnc3c2)S1,90%
18,O=C(O)c1ccc2c3c1cccc3c(=O)n1c3ccccc3nc21,118%
19,Cc1cccc(-c2[nH]c(C(C)(C)C)nc2-c2ccc3c(c2)OCO3)n1,93%

# Source: ChEMBL document CHEMBL2218924, “A broad activity screen in support of a chemogenomic map for kinase signalling research and drug discovery” (Biochem J, 2013)
